Measurements reported in PubChem BioAssay AID1203 (The Scripps Research Institute Molecular Screening Center, 2008).
The campaign covered roughly 200,000 compounds. About 80 (0.04%) were called active. The list comes from a sample in which actives are over-represented; it also holds similar structures and randomly drawn compounds. A number with no mark means an inactive call.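 Rule for the calls: active = activation above the mean across all tested compounds plus 3 SD, cutoff set per campaign (cut at about 5.5% in these data); inactive = the rest.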

Assay: Hsp70 transcriptional activators, primary screen, cell-based, HeLa, Hsp70 promoter luciferase, luminescence, 10 µM (AID 1203);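 note: 100% = MG132 at 30 µM as the positive control and 0% = DMSO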
Conditions: HeLa Hsp70 promoter luciferase reporter, at 10 µM, active compounds read high, scaled: vehicle 0, proteasome-inhibitor control 100%

SMILES	activation
CN1CCN(c2nc(Nc3ccc(O)cc3)nc3ccccc23)CC1	-0.02%
Cc1ccc(-n2c(SCC(=O)N3c4ccccc4Sc4ccccc43)nnc2-c2ccncc2)cc1	-0.33%
COCC(C)n1c(C)cc(C(=O)CSc2cc(C)c3ccccc3n2)c1C (stereo unspecified)	-0.27%
Cc1ccc(CN2CCN(Cc3cccc(C)n3)CC2CCO)cc1 (stereo unspecified)	0.01%
Cc1ccc(N(C(=O)c2sc(C)nc2C)C(C(=O)NC(C)(C)C)c2ccncc2)cc1 (stereo unspecified)	-0.38%
COc1ccc(C(CC(=O)c2ccccc2)S(=O)(=O)c2ccccc2)cc1 (stereo unspecified)	-0.26%
O=C(CCCN1C(=O)/C(=C/c2ccccc2)SC1=S)Nc1ccc(O)cc1	-0.12%
CCN(CC)CCN(C(=O)c1cccc([N+](=O)[O-])c1)c1nc2ccc(OC)cc2s1	-0.15%
CCOC(=O)NN1C(=O)c2ccccc2NC1c1ccccc1O (stereo unspecified)	-0.07%
COc1ccc(NC(=O)CSc2nnc(-c3ccccc3F)n2C2CC2)cc1S(N)(=O)=O	-0.2%
CSCCC(=O)N1CCCC(CNC(=O)c2ccccc2Cl)C1 (stereo unspecified)	-0.44%
CSc1ccc(/C=C/C(=O)NC23CC4CC(CC(C4)C2)C3)cc1	-0.25%
CCC(=O)c1ccc(OCC(O)Cn2nc(C)c(C(C)=O)c2C)cc1 (stereo unspecified)	0%
OCCC1CN(Cc2cccc(O)c2)CCN1CCc1ccccc1 (stereo unspecified)	0.03%
CC(C)C(=O)Nc1c(O)c2ccccc2[nH]c1=O	-0.15%
COc1cccc(CNC(=O)CCC2CCCN(C(=O)c3ccoc3C)C2)c1 (stereo unspecified)	-0.21%
COc1ccc2c(CC(=O)OCC(=O)Nc3ccccc3[N+](=O)[O-])coc2c1	-0.38%
O=C(CCC(=O)c1cccs1)NC1CCCCCC1	-0.2%
CNC(=S)N1CCN(c2ccccn2)CC1	0.23%
C/C(=N/OC(=O)c1c(-c2c(F)cccc2Cl)noc1C)c1cnccn1	-0.36%
CC(C)NC(=O)NC(=O)CSc1nnc(-c2ccccc2F)n1N	0.03%
CC(=O)c1ccccc1NC(=O)CC1(CC(=O)O)CCCCC1	-0.11%
CN(C)C(=O)N1CCNCC1	-0.1%
CC(=O)Nc1nc2ccccc2n1Cc1ccc(C)cc1	-0.13%

SMILES	activation
NS(=O)(=O)c1ccc(N=Cc2ccc(Br)s2)cc1	-0.31%
O=Cc1cn(Cc2ccccc2)nc1-c1cccnc1	-0.04%
C=CCn1cc(C(=O)NCc2ccc(Cl)cc2)c(=O)c2cc(S(=O)(=O)N(CC)CC)ccc21	-0.11%
COc1ccc(OCC(O)CNC(=O)Nc2ccc(Cl)cc2)cc1 (stereo unspecified)	-0.12%
Cc1cccc(OCC(O)CN2CCN(CCN3C(=O)c4cccc5cccc(c45)C3=O)CC2)c1C (stereo unspecified)	-0.21%
CCn1cc(C(=O)Nc2cc(C)ccc2C)c(=O)c2ccc(C)nc21	-0.16%
Fc1ccccc1CNC(=S)Nc1ccc(Cl)cc1	-0.2%
CC(=C/c1ccccc1)/C=N/NC(=O)c1cc(C)oc1C	0%
COc1ccc(NC(=O)/C(C#N)=C\c2cc(OC)c(OCc3ccc(C(=O)O)cc3)cc2Br)cc1	-0.51%
CCCC(C)C(=O)OCC(=O)Nc1c(Br)cc(C)cc1Br (stereo unspecified)	-0.19%
O=C(CN1CCCCC1)Nc1ccccc1Cl	-0.18%
CC(C)(C)NC(=O)Cn1cnc2cc([N+](=O)[O-])ccc2c1=O	0.46%
Cc1ccc(N(Cc2cc3ccccc3[nH]c2=O)C(=O)c2cccs2)cc1	-0.18%
CCCC1CCC(=NNC(=S)NCCc2ccccc2)CC1 (stereo unspecified)	-0.28%
Cc1nnc(SCC(=O)NNC(=O)c2ccc(Cl)cc2)n1CC1CCCO1 (stereo unspecified)	-0.36%
Cc1ccc(C)c(-n2cc(CN3CCN(C(=O)c4ncn[nH]4)CC3)c(-c3ccccc3)n2)c1	-0.1%
NC(=O)C[C@@H]1NC(=O)CNC(=O)c2cc([N+](=O)[O-])cc(I)c2NCCC(C(N)=O)NC1=O (stereo partly specified)	0.03%
COc1ccc(CS(=O)/C(Cl)=C(/Cl)C(=O)Nc2ccc(OC)nc2)cc1 (stereo unspecified)	20% (active)
O=C(COC(=O)c1cc([N+](=O)[O-])ccc1NCc1ccccc1)NC1CCCCC1	-0.39%
CC1Cc2ccccc2N1C(=O)CSc1nnc(-c2ccc(S(=O)(=O)N3CCCC3)cc2)n1C (stereo unspecified)	0.16%
Cc1ccc(C(=O)/C=C/c2c(C)nn(-c3ccccc3)c2Cl)cc1	-0.32%
OCCC1CN(Cc2cnc(-c3ccccc3)s2)CCN1CCc1ccccc1 (stereo unspecified)	0.55%
Cc1cc(C)n(CC(=O)Nc2ccc([N+](=O)[O-])cc2)n1	-0.28%
CCCC(C)C(=O)NCc1ccncc1 (stereo unspecified)	0.15%

SMILES	activation
O=C1NC2(CCCCCC2)C(=O)N1CCS(=O)(=O)Oc1ccccc1	-0.27%
COc1ccc2c(c1)CCC/C2=N\OC(=O)c1ccccc1F	0.09%
COc1ccccc1C(c1nnnn1CC1CCCO1)N1CCN(c2ccccc2)CC1 (stereo unspecified)	-0.43%
CCN1CCN(C(=O)CN(C)S(=O)(=O)c2ccc3ccccc3c2)CC1	-0.21%
CC(=O)Nc1ccc(C(=O)OCC(=O)Nc2ccc([N+](=O)[O-])cc2C(F)(F)F)cc1	-0.04%
CCOc1ccc(N2CC(C(=O)NCCN3C(=O)S/C(=C\c4cccnc4)C3=O)CC2=O)cc1 (stereo unspecified)	-0.14%
CCSC1=NCCN1S(=O)(=O)c1ccc(F)cc1	-0.26%
COc1ccc(NC(=O)/C(Cl)=C(/Cl)S(=O)Cc2ccc(C)cc2)cn1 (stereo unspecified)	24.9% (active)
COc1ccccc1C(=O)CSc1cccc[n+]1[O-]	0.19%
Cn1nc(C(F)(F)F)c2cc(C(=O)N3CCOCC3)sc21	0.19%
O=C(Nc1ccccc1Cl)c1ccc2nsnc2c1	0.16%
Cc1cc(NC(C)C)n2c(nc3ccccc32)c1C#N	-0.27%
O=C(CSc1ccc([N+](=O)[O-])cn1)Nc1ccc(N2CCOCC2)cc1	-0.24%
CCOC(=O)C/C(C)=N\Nc1ccc([N+](=O)[O-])cc1[N+](=O)[O-]	0.04%
Cc1ccc(Cl)c(NC(=O)CN(C)CC(=O)Nc2ccc(F)c(F)c2F)c1Cl	-0.39%
O=C(NCCOCc1ccc(Cl)cc1)c1ncn[nH]1	-0.36%
CC(OC(=O)c1ccccc1OCc1ccc(Cl)cc1)C(N)=O (stereo unspecified)	-0.14%
COc1ccc(COC(=O)N/N=C(\C)CC(=O)Nc2ccc(Cl)cc2)cc1	-0.38%
N#C/C(=C/c1ccc(N2CCOCC2)o1)C(=O)N1CCOCC1	-0.09%
Cc1cccc(NC(=O)Cn2c(=O)n(Cc3ccccc3)c(=O)c3c(C)c(C)sc32)c1	-0.2%
CCN(CC)Cc1nc2sc(C)c(C)c2c(=O)[nH]1	-0.4%
CN1CCN(C(=O)CCc2nc(-c3ccc(Cl)cc3)no2)CC1	-0.33%
CCOc1ccc(NC(=O)C2CC(=O)N=C(N)S2)cc1 (stereo unspecified)	-0.33%
N#C/C(=C/c1ccc(N2CCCCC2)o1)C(=O)NCCc1c[nH]c2ccccc12	-0.42%

SMILES	activation
Cc1cc(C)n2nc(SCC(=O)NC(=O)NCc3ccco3)nc2n1	-0.06%
COc1ccc(C2CC(c3cccs3)=NN2C(=O)CSc2nnc(N)s2)cc1OC (stereo unspecified)	-0.12%
CCOC(=O)CSc1ccccn1	2.15%
CC(Oc1ccccc1)C(=O)NN1Cc2ccccc2C1=N (stereo unspecified)	-0.3%
OCCC1CN(Cc2ccccc2-c2ccco2)CCN1Cc1ccsc1 (stereo unspecified)	-0.08%
O=C(/C=C/Sc1ncn[nH]1)c1ccc(Cl)cc1	26.9% (active)
COc1cccc(OCc2cc(/C=N/NC(=O)c3nc(Cl)c(Cl)c(N)c3Cl)ccc2OC)c1	-0.07%
CCCOC1CCCN(Cc2cn(C)nc2-c2ccccc2F)C1 (stereo unspecified)	-0.04%
C=CCN(c1ccc(Cl)cc1)S(=O)(=O)c1cccc(C(=O)OCC(=O)N(C)C)c1	-0.3%
Cc1ccc(N(CC(=O)Nc2cc(C)cc(C)c2)S(=O)(=O)c2cccc3nonc23)cc1	-0.31%
CCC(=O)NC(Nc1cc(C)ccn1)(C(F)(F)F)C(F)(F)F	-0.11%
CC(NC(=S)Nc1ccc(OC(F)F)cc1)c1ccc(F)cc1 (stereo unspecified)	-0.29%
CCOC(=O)c1cnc2c(c(C)nn2CC)c1Cl	-0.38%
O=C(COC(=O)CCc1ccc(S(=O)(=O)N2CCOCC2)cc1)Nc1cccc(Cl)c1	-0.33%
O=C(CC(=O)N/N=C\c1ccc(F)cc1)NCCc1ccccc1	-0.23%
COc1ccc(CC(NC(C)=O)C(=O)NC2CCN(C(=O)c3ccc(OC)c(OC)c3)CC2)cc1OC (stereo unspecified)	-0.19%
CC1CCN(C(=S)c2cccc([N+](=O)[O-])c2)CC1	-0.04%
CCOC(=O)c1c(CN(C)C)n(-c2ccccc2)c2cc(Br)c(O)cc12	-0.03%
O=S(=O)(c1ccc2c(c1)OCCO2)N1CCc2ccccc21	0.08%
N#Cc1c(-c2ccc(F)cc2)nc(-c2ccccc2)[nH]c1=O	-0.14%
CCN(CC)C(=O)C(=O)Nc1cccc(Br)c1	-0.16%
COc1ccc(CCNC(=O)CSc2nnc3ccc(-c4ccncc4)nn23)cc1	-0.16%
O=C(NCc1ccccc1Cl)C1CCC(CNc2c(N3CCCCC3)c(=O)c2=O)CC1 (stereo unspecified)	0.08%
COCCn1c(C)cc(C(=O)CSc2nc3ccccc3c(=O)n2C(C)COC)c1C (stereo unspecified)	8.58% (active)
